Reference: the supplement of paper PMC6555819

These sequences were tested on PXR homodimer (NR concentration 270 nM) (assay: PBM binding z-score (relative to random genomic background probes); higher = stronger binding; sequences stand for … in GC…GCGATTGACAGCGTAGAATGAAGG).
Procedure, shortened: (§1)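 Each nuclear receptor dimer, without ligand, was incubated for 1 h on custom Agilent 4×180K protein-binding microarrays. Binding was detected with antibodies against each partner (one per run), and scanned fluorescence was regression-normalized. The binding z-scores are referenced to random human genomic background probes.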

Row | Sequence | PBM binding z-score
1 | CTGAGTAGGTTACGAGGGGGCATTCAGTGCGAAT | 4.99
2 | TCGAGTAGTTTACGGGGGCATTCAGGGATGAAGA | 1.47
3 | CTCTGTAGGTTAAGGGGGTCATTCAGTTTGAAAG | 12
4 | CTATGTAGGTTAAGGGGGGCATTCAGTTTGAAAG | 8.89
5 | CTATGCAGGTTAAGGGGGTCATTCAGTTTGAAAG | 12.4
6 | CCGAGTAGGTTACGAGAGGGCATTCAGTGCGAAT | 6.97
7 | CTATGTAGGTTAAGGGGGTCGTTCAGTTTGAAAG | 6.99
8 | CTATGTCGGTTAAGGGGGTCATTCAGTTTGAAAG | 8.33
9 | TCGAGGAGGTTACGGGGGCATTCAGGGATGAAGA | 2.7
10 | TCGAGTAGGTTACAGGGGCATTCAGGGATGAAGA | 0.587
11 | TCGAGTAGGTTACGGGGGCATTTAGGGATGAAGA | 1.54
12 | CTATCTAGGTTAAGGGGGTCATTCAGTTTGAAAG | 13.2
13 | CTATGTAGGTTAAGGGGGTCATTCAATTTGAAAG | 3.88
14 | CCGAGTTGGTTACGAGGGGGCATTCAGTGCGAAT | 7.65
15 | CTATGTATGTTAAGGGGGTCATTCAGTTTGAAAG | 9.76
16 | TCGAGTAGGTTACCGGGGCATTCAGGGATGAAGA | -0.524
17 | TCTAGTAGGTTACGGGGGCATTCAGGGATGAAGA | 2.71
18 | TCGAGTAGGTTACGGGGCCATTCAGGGATGAAGA | -0.128
19 | CCGGGTAGGTTACGAGGGGGCATTCAGTGCGAAT | 4.47
20 | TCGAGTAGGTTACGGGGGCATTCAAGGATGAAGA | 1.06

Row | Sequence | PBM binding z-score
21 | CTAAGTAGGTTAAGGGGGTCATTCAGTTTGAAAG | 11.4
22 | TCGAGTAGCTTACGGGGGCATTCAGGGATGAAGA | 1.09
23 | TCGAGTAGGTTACGGGGGCATTCACGGATGAAGA | 1.4
24 | CTATGTAAGTTAAGGGGGTCATTCAGTTTGAAAG | 10.3
25 | CTATGTAGGTTATGGGGGTCATTCAGTTTGAAAG | 12.9
26 | TCGAGTAGGTTACGGGGGCATTCCGGGATGAAGA | 1.1
27 | CTATGTAGGTTAAGGGGGTCATTCACTTTGAAAG | 4.83
28 | TCGAGTAGGTTATGGGGGCATTCAGGGATGAAGA | 1.87
29 | CCGAGTAGGATACGAGGGGGCATTCAGTGCGAAT | 3.26
30 | CTATGTAGGTTAAGGGGGTCATTCAGTTTGAAAG | 11.4
31 | TCGAGTAGGTTACGGGGGCGTTCAGGGATGAAGA | 1.81
32 | TCGAGTAGGTTACGGGGGCATTAAGGGATGAAGA | 1.24
33 | CCGAGTAGGTTATGAGGGGGCATTCAGTGCGAAT | 5.74
34 | CCGAGTAGCTTACGAGGGGGCATTCAGTGCGAAT | 5.04
35 | TCGAGTAGGTTACGGGGGTATTCAGGGATGAAGA | 0.83
36 | CCGTGTAGGTTACGAGGGGGCATTCAGTGCGAAT | 7.2
37 | CTATGTAGGGTAAGGGGGTCATTCAGTTTGAAAG | 11.1
38 | CTATGTAGGTTAAGGGTGTCATTCAGTTTGAAAG | 0.641
39 | CCTAGTAGGTTACGAGGGGGCATTCAGTGCGAAT | 6.19

The sequences below were run on RARa:RXR (NR concentration 270 nM, RXRa partner concentration 90 nM) in the same assay as above.
Procedure, shortened: as §1

Row | Sequence | PBM binding z-score
40 | CTGAGTAGGTTACGAGGGGGCATTCAGTGCGAAT | 3
41 | TCGAGTAGTTTACGGGGGCATTCAGGGATGAAGA | 2.36
42 | CTCTGTAGGTTAAGGGGGTCATTCAGTTTGAAAG | 6.17
43 | CTATGTAGGTTAAGGGGGGCATTCAGTTTGAAAG | 2.96
44 | CTATGCAGGTTAAGGGGGTCATTCAGTTTGAAAG | 5.93
45 | CCGAGTAGGTTACGAGAGGGCATTCAGTGCGAAT | 2.08
46 | CTATGTAGGTTAAGGGGGTCGTTCAGTTTGAAAG | 3.39
47 | CTATGTCGGTTAAGGGGGTCATTCAGTTTGAAAG | 5.76
48 | TCGAGGAGGTTACGGGGGCATTCAGGGATGAAGA | 4.4
49 | TCGAGTAGGTTACAGGGGCATTCAGGGATGAAGA | 1.5
50 | TCGAGTAGGTTACGGGGGCATTTAGGGATGAAGA | 3.29
51 | CTATCTAGGTTAAGGGGGTCATTCAGTTTGAAAG | 6.07
52 | CTATGTAGGTTAAGGGGGTCATTCAATTTGAAAG | 5.82
53 | CCGAGTTGGTTACGAGGGGGCATTCAGTGCGAAT | 2.14
54 | CTATGTATGTTAAGGGGGTCATTCAGTTTGAAAG | 5.5
55 | TCGAGTAGGTTACCGGGGCATTCAGGGATGAAGA | 0.534
56 | TCTAGTAGGTTACGGGGGCATTCAGGGATGAAGA | 3.63
57 | TCGAGTAGGTTACGGGGCCATTCAGGGATGAAGA | 0.892
58 | CCGGGTAGGTTACGAGGGGGCATTCAGTGCGAAT | 3.19
59 | TCGAGTAGGTTACGGGGGCATTCAAGGATGAAGA | 3.21

Row | Sequence | PBM binding z-score
60 | CTAAGTAGGTTAAGGGGGTCATTCAGTTTGAAAG | 5.63
61 | TCGAGTAGCTTACGGGGGCATTCAGGGATGAAGA | 1.47
62 | TCGAGTAGGTTACGGGGGCATTCACGGATGAAGA | 3.16
63 | CTATGTAAGTTAAGGGGGTCATTCAGTTTGAAAG | 5.28
64 | CTATGTAGGTTATGGGGGTCATTCAGTTTGAAAG | 6.28
65 | TCGAGTAGGTTACGGGGGCATTCCGGGATGAAGA | 3.14
66 | CTATGTAGGTTAAGGGGGTCATTCACTTTGAAAG | 5.77
67 | TCGAGTAGGTTATGGGGGCATTCAGGGATGAAGA | 2.72
68 | CCGAGTAGGATACGAGGGGGCATTCAGTGCGAAT | 1.78
69 | CTATGTAGGTTAAGGGGGTCATTCAGTTTGAAAG | 5.93
70 | TCGAGTAGGTTACGGGGGCGTTCAGGGATGAAGA | 2.9
71 | TCGAGTAGGTTACGGGGGCATTAAGGGATGAAGA | 2.79
72 | CCGAGTAGGTTATGAGGGGGCATTCAGTGCGAAT | 2.87
73 | CCGAGTAGCTTACGAGGGGGCATTCAGTGCGAAT | 1.67
74 | TCGAGTAGGTTACGGGGGTATTCAGGGATGAAGA | 2.49
75 | CCGTGTAGGTTACGAGGGGGCATTCAGTGCGAAT | 3.23
76 | CTATGTAGGGTAAGGGGGTCATTCAGTTTGAAAG | 5.58
77 | CTATGTAGGTTAAGGGTGTCATTCAGTTTGAAAG | 1.5
78 | CCTAGTAGGTTACGAGGGGGCATTCAGTGCGAAT | 2.97
